From PubChem BioAssay AID1066 (SRMLSC, 2008) come the findings set out here.

The campaign covered roughly 190,000 compounds. About 790 (0.42%) were called active. The sample as a whole holds a higher share of actives than the screen did. A number with no mark means an inactive call.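 Rule for the calls: active = inhibition above a set limit, the median over all tested compounds plus 3 SD (cut at about 9.5% in these data); inconclusive = no clear call, values can overlap the other calls; inactive = the rest.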

This assay deals with HMG-CoA reductase (Enterococcus faecalis, mvaE). Briefly: inhibitors of E. faecalis class II HMGR, primary screen, biochemical, Enterococcus faecalis (AID 1066).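 Note: enzyme runs in reverse so mevalonate oxidation gives rising NADPH absorbance; 0% = complete reaction with DMSO and 100% = background rate lacking mevalonate.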 The settings on record: purified E. faecalis HMGR, NADPH absorbance 340 nm kinetic; at 10 µM; active compounds read high.
In the case of `COc1cccc(C2SCC(=O)N2c2cccc(C)c2)c1OC` (stereo unspecified), the inhibition is -2.05%.

In the case of `CC(C)(C)c1csc(NC2=NS(=O)(=O)c3ccccc32)n1`, the inhibition was -4.26%.

On to `O=C(Nc1cccc(Cl)c1)Nc1ccccc1NS(=O)(=O)c1cccs1`, for which the inhibition is -2.46%.

`O=C(/C=C/c1ccc(Cl)cc1)Nc1ccc(S(=O)(=O)Nc2ncccn2)cc1`: the inhibition was 1.98%.

As for `CCOC(=O)C1CCN(C(=O)/C=C/c2cc(OC)c(OC)c(OC)c2)CC1`, the inhibition was -1.76%.

Turning to `CCCOc1ccc(N2C(=O)CC(N(CCc3ccc(S(N)(=O)=O)cc3)C(C)=O)C2=O)cc1` (stereo unspecified), the inhibition was -5%.

With `COc1ccc(NC(=O)c2sc(N)nc2-c2ccccc2)cc1`, the inhibition is 3.25%.

For the molecule `C/C(=N\OCC(=O)Nc1ccc(Br)cc1)c1cccs1`, the inhibition is -3.94%.

Consider `COCCN(C(=O)C(C)C)c1nnc(-c2ccc(C(C)(C)C)cc2)s1`, for which the inhibition is -2.5%.

As to `O=C(COC(=O)c1cccc(Br)c1)Nc1cccc2c1C(=O)c1ccccc1C2=O`, the inhibition is -0.48%.

`CCOc1ccccc1N1CCN(C(=S)Nc2ccc(S(N)(=O)=O)cc2)CC1`: the inhibition was -3.56%.

For `CC(NC(=O)CSc1nc2c(cc1C#N)CN(C)CC2)c1ccccc1` (stereo unspecified), the inhibition was -4.51%.

Take `CCOC(=O)c1c(NC(=O)c2cccs2)sc(C)c1C`: the inhibition is 0.72%.

In the case of `O=C(Nc1cccnc1)c1ccc(Cl)cc1[N+](=O)[O-]`, the inhibition is -3.45%.

Consider `CN1C(=O)/C(=C/c2ccc(C(=O)NC3CCCC3)cc2)Oc2ccccc21`, for which the inhibition is -13.4%.

Regarding `CC(C)CC(CC(C)C)=NNC(=O)c1ccc(CSc2nncn2C)cc1`, the inhibition was 1.23%.

`CCCOCC(O)CC(CC)C(=O)NNC(=S)Nc1ccccc1` (stereo unspecified): the inhibition is -0.14%.

Consider `COc1ccc(-n2c(O)c(C=NCC(c3ccco3)N3CCCC3)c3ccccc3c2=O)cc1OC` (stereo unspecified), for which the inhibition is 3.15%.

On to `Cc1ccc2c(c1)C1CN(C)CCC1N2S(=O)(=O)c1ccc(Oc2ccc([N+](=O)[O-])cc2)cc1` (stereo unspecified), for which the inhibition is -1.37%.

`CCc1cc(CNC(=O)CC2C(=O)NCCN2CC2CCCCC2)on1` (stereo unspecified): the inhibition was 1.73%.

`Cc1[nH][nH]c(=O)c1C(c1ccc(-c2ccc(Cl)cc2)o1)c1c(C)[nH][nH]c1=O`: the inhibition was 11.6% (active).

As to `S=C(NCCc1ccccc1)NCc1ccccc1Cl`, the inhibition was 1.49%.

Turning to `CN(CC(=O)Nc1ccccc1F)CC(=O)Nc1ccccc1Br`, the inhibition was 9.9% (active).

Take `Cc1ccc(SCCC(=O)NCc2ccccn2)cc1`: the inhibition was 1.33%.

On to `N/C(=N\OC(=O)COc1ccc([N+](=O)[O-])cc1)c1ccc(Br)cc1`, for which the inhibition was -0.17%.

Consider `Cc1ccc(NC(=O)Nc2cccc(C(F)(F)F)c2)nc1`, for which the inhibition was -0.23%.

On to `Cc1[nH][nH]c(=O)c1C(c1ccc2c(c1)OCO2)c1c(C)[nH][nH]c1=O`, for which the inhibition was 4.7%.

On to `CC(C)(C)N(CC#CCC(O)(c1ccccc1)C1CCCC1)CCO` (stereo unspecified), for which the inhibition is -1.31%.

For the molecule `CC(=O)Nc1ccc(S(=O)(=O)N2CCCC2C(=O)O)cc1` (stereo unspecified), the inhibition is 18.5% (active).

With `Cc1ccc(CSc2nc3[nH]ncc3c(=O)[nH]2)cc1`, the inhibition is -1.81%.

For `Cc1ccc(CN2CCN(Cc3cccc(C)n3)CC2CCO)cc1` (stereo unspecified), the inhibition is -2.73%.

`COc1ccc(NC(=O)c2ccccc2CC[N+](=O)[O-])cc1`: the inhibition is -3.38%.

In the case of `CCOc1ccc(Nc2nc(Cc3nnc(SCC(=O)c4ccc(C)cc4)o3)cs2)cc1`, the inhibition is -4.07%.

On to `Cc1nc2sc3c(c2c(=O)n1NC(=O)CCl)CCCC3`, for which the inhibition was -4.51%.

Consider `CSc1ccccc1NC(=O)CN(C)CC(=O)Nc1cccc(Br)c1`, for which the inhibition is 3.22%.

`Cc1ccc(S(=O)(=O)N2CCOCC2)cc1C(=O)NCc1ccc(F)cc1`: the inhibition was -7.95%.

For `Cc1c(NC(=S)NC(=O)CCc2ccccc2)c(=O)n(-c2ccccc2)n1C`, the inhibition was -5.41%.

With `O=C(COC(=O)CNS(=O)(=O)c1ccccc1)NC12CC3CC(CC(C3)C1)C2`, the inhibition is -0.89%.

For `COc1cc(Cl)c(C)cc1NC(=O)[C@@H]1CCCN1C(=O)c1cccs1`, the inhibition was -6.68%.

With `O=C(CCN1C(=O)c2ccccc2C1=O)NNC(=O)c1ccc(Cl)cc1Cl`, the inhibition was -5.06%.

In the case of `COC(=O)C1=C(C)N(c2ccc(C)cc2)/C(=C/c2ccc(O)cc2)C1=O`, the inhibition was 1.84%.

In the case of `COc1ccc(C(=O)NC2CCN(C(=S)NCCc3ccccc3)CC2)cc1`, the inhibition is 16.3% (active).

Consider `CC(C)OC(=O)CN1C(=O)c2ccccc2C1=O`, for which the inhibition is 0.65%.

Regarding `CSCCC(Nc1ccc(S(=O)(=O)N2CCOCC2)cc1[N+](=O)[O-])C(=O)OCC(=O)N(C(C)C)C(C)C` (stereo unspecified), the inhibition was -4.18%.

Take `COc1cc(/C=C2/C(=O)ON=C2C)ccc1OCc1cccc(F)c1`: the inhibition is 15.9% (active).

For the molecule `CC(CCn1cccn1)NC(=O)CCc1nnc(CCc2ccccc2)o1` (stereo unspecified), the inhibition is -1.69%.

With `CCOC(=O)Cn1nnnc1C`, the inhibition was -2.01%.

For the molecule `CS(=O)(=O)N(Cc1ccccc1)c1ccc(C(=O)NN=C2CCCCCC2)cc1`, the inhibition is -2.77%.

For `Cc1ccc(Cl)c(NC(=O)CN(C)CC(=O)Nc2ccc(F)c(F)c2F)c1Cl`, the inhibition is -3.18%.

Regarding `C=CCN(CC=C)CCOc1ccccc1[N+](=O)[O-]`, the inhibition is -2.7%.

In the case of `CCOc1ccc(NC(=O)N2CCN(CC)CC2)cc1`, the inhibition is -2.53%.

`CN1CCN(C(CNS(=O)(=O)c2cccs2)c2cccnc2)CC1` (stereo unspecified): the inhibition was -4.32%.

Regarding `CCCC(=O)Nc1cccc(NC(=S)NC(=O)C(C)Oc2ccc(Cl)cc2Cl)c1` (stereo unspecified), the inhibition is -6.26%.

On to `CN(C)S(=O)(=O)c1ccc(NC(=O)N2CCOCC2)cc1`, for which the inhibition is 15.2% (active).

With `C/C(=N\NS(=O)(=O)c1ccc(Cl)cc1)c1ccc(NC(=O)c2ccco2)cc1`, the inhibition is 2.58%.

For the molecule `COc1cc(NC(=O)N2CCOCC2)cc(OC)c1`, the inhibition is -5.26%.

Turning to `COc1cc(NC(=O)c2ccccc2NS(=O)(=O)c2ccc(Cl)s2)cc(OC)c1`, the inhibition is -0.12%.

Take `CN(C)/C=C/C(=O)c1cnc2sccn2c1=O`: the inhibition was 2.25%.

Consider `CCCCN1C(=O)/C(=C(/C#N)C(N)=O)c2ccccc21`, for which the inhibition is -0.52%.

For the molecule `O=C(CCN1c2ccccc2Sc2ccccc21)Nc1ccccc1`, the inhibition was -1.11%.

Consider `COC(=O)c1c(NC(C)=O)sc(C(=O)Nc2ccccc2OC)c1C`, for which the inhibition is -2.99%.

Consider `Cc1onc(C(=O)NN)c1C(=O)N1CCN(C(c2ccccc2)c2ccccc2)CC1`, for which the inhibition is -0.47%.

`Cc1ccc(N2C(=O)C3CC3C2=O)cc1` (stereo unspecified): the inhibition was -5.05%.

Take `O=C(CCc1[nH]c2ccccc2c1Sc1ccccc1)N(CCO)CCO`: the inhibition was -1.48%.

On to `CC1CC(=S)Nc2ccccc2N1Cc1ccccc1` (stereo unspecified), for which the inhibition is -4.09%.

Turning to `O=C(/C=C/c1ccccc1Cl)Nc1ccc(S(=O)(=O)Nc2ncccn2)cc1`, the inhibition was 9.55% (active).

For `O=C1CC(N2CCN(c3ccc(F)cc3)CC2)C(=O)N1c1ccccc1` (stereo unspecified), the inhibition was -3%.

Regarding `CC(=O)N1CCN(S(=O)(=O)c2ccc(C)c([N+](=O)[O-])c2)C1C(C)C` (stereo unspecified), the inhibition is 15.5% (active).

Take `CCC(=O)Nc1sc(C(=O)Nc2ccccc2)c(C)c1C(=O)OC`: the inhibition is 13% (active).

`CC(=O)Nc1ccc(C(=O)CSc2nnc(Cc3ccccc3)o2)cc1`: the inhibition was 20.1% (active).

Turning to `CCOC(=O)Cc1csc(NC(=O)Nc2ccccc2)n1`, the inhibition is 12.1% (active).

For `CC(=O)N/C(=C/c1ccc(OC(F)F)cc1)C(=O)O`, the inhibition was 0.04%.

Turning to `CCc1cccc(C)c1NC(=O)COC(=O)Cc1ccsc1`, the inhibition is 0.78%.

`Fc1ccccc1Cn1cnc(NC(=S)NCCc2ccccc2)n1`: the inhibition was 15.6% (active).

For the molecule `COCc1c(N)c(C)nc(Cl)c1C#N`, the inhibition was -1.22%.

`N#CC(=C1CCCC1)c1nc(-c2ccc(Cl)cc2)cs1`: the inhibition is 25.7% (active).

In the case of `Cc1cc(C)cc(NC(=S)NCCCN2CCOCC2)c1`, the inhibition was -2.33%.

Take `CCC(=O)Nc1ccc(Nc2nc(Cl)nc(Nc3ccc(NC(=O)CC)cc3)n2)cc1`: the inhibition was -2.77%.

Turning to `Cc1cc(C)c2nc(-c3cccnc3)cc(C(=O)Nc3ccc(S(=O)(=O)Nc4onc(C)c4C)cc3)c2c1`, the inhibition is -2.12%.

Regarding `Oc1cccc2ccc(/C=C/c3ccc(Br)s3)nc12`, the inhibition was 0.35%.

Consider `C[C@@H](O)c1nc2ccccc2n1N`, for which the inhibition was 0.29%.

For `CCOC(=O)C1CCCN(C(=O)c2cccc(S(=O)(=O)N3CCOCC3)c2)C1` (stereo unspecified), the inhibition was 2.45%.

In the case of `O=C(COC(=O)c1ccc(Cl)nc1)NCc1cccs1`, the inhibition was -2.01%.

`CC1=NN(C(=O)c2ccccc2Br)C(O)(c2cccnc2)C1` (stereo unspecified): the inhibition was 0.91%.

With `O=C(Nc1ccccc1)N1CCN(C(=O)Nc2ccccc2)CC1`, the inhibition is -2.68%.

As to `CC(=O)c1ccc(NC(=S)N(Cc2ccccc2)C(C)C2CC2)cc1` (stereo unspecified), the inhibition was -4.01%.

For the molecule `CCOC(=O)CNC(=O)N1c2ccccc2Sc2ccccc21`, the inhibition was 10.8% (active).

As to `CCOC(=O)c1sc(NC(=O)c2cc(S(=O)(=O)N3CCOCC3)ccc2C)nc1C`, the inhibition is -0.38%.

On to `O=C(CCc1ccccc1)Nc1ccc(NC(=O)C2CCCCC2)nc1`, for which the inhibition is -5.74%.

For the molecule `O=C(COC(=O)c1cc(=O)[nH]c2ccccc12)Nc1nc(-c2cccc(Br)c2)cs1`, the inhibition is -0.22%.

For the molecule `COc1ccc(OC)c(-c2csc(NC(=O)C3=NNC(=O)CC3)n2)c1`, the inhibition was -3.44%.

For `CCN(C(=O)c1ccc(Br)cc1)c1ccccc1`, the inhibition is -0.76%.

On to `COc1ccc(F)cc1C(=O)C1CCCN(C(=O)CCc2ccccn2)C1` (stereo unspecified), for which the inhibition was -4.06%.

On to `Cc1cc(NC(=O)CSc2nc3c(cc2C#N)CCCCC3)no1`, for which the inhibition was -2.85%.

As to `O=C1Oc2ccccc2C(=O)/C1=C/c1ccccc1O`, the inhibition was -4.42%.

On to `COc1ccc(-c2cc(-c3ccc(N)cc3)nc(N)c2C#N)cc1OC`, for which the inhibition was 11.6% (active).

For `COC(=O)c1ccccc1NS(=O)(=O)c1ccc2[nH]c(=O)[nH]c2c1`, the inhibition is -1.55%.

`CCN(C(=O)COc1cccnc1[N+](=O)[O-])C1CCS(=O)(=O)C1` (stereo unspecified): the inhibition was 1.64%.

On to `Cc1ccc(NC(=O)CN2CCC(C(N)=O)CC2)cc1[N+](=O)[O-]`, for which the inhibition is -7.59%.

For `CCC(C)(C)NC(=O)CN(Cc1cccs1)C(=O)CNS(=O)(=O)c1ccc(F)cc1`, the inhibition was -1.17%.

Regarding `O=C1c2ccccc2C(=O)N1CCC(O)C[N+](=O)[O-]` (stereo unspecified), the inhibition is 14.4% (active).

With `CC1=NN(C(=O)c2ccc(Br)cc2)C(O)(c2ccccc2)C1` (stereo unspecified), the inhibition is 3.11%.

With `CN(C)/C=C(/C(=O)c1ccc(Cl)cc1)S(=O)(=O)c1ccccc1`, the inhibition is -1.53%.

With `CCOC(=O)C1CCN(S(=O)(=O)c2cc(F)ccc2OC)CC1`, the inhibition was -2.34%.

On to `O=C1Nc2ccc([N+](=O)[O-])cc2C1=Nc1cccc(CO)c1`, for which the inhibition was -7.75%.

On to `COc1cccc(CC2(CO)CCN(Cc3cnc(-c4cccc(C)c4)nc3)CC2)c1`, for which the inhibition was 10.2% (active).

On to `Cc1ccc(C(=O)NCC(=O)O)s1`, for which the inhibition was -1%.

In the case of `C=CCn1c(=NC(=O)c2cccs2)sc2cc(NC(C)=O)ccc21`, the inhibition was -0.47%.

With `CC1CCCCC1NC(=O)COC(=O)Cc1ccc(Br)cc1` (stereo unspecified), the inhibition is -8.55%.

As for `CCCn1c(=S)[nH]c2ccc(C(F)(F)F)cc21`, the inhibition was -3.38%.

Consider `Cc1ccc(S(=O)(=O)N2CCOCC2)cc1NC(=O)CSc1nnc(N)s1`, for which the inhibition is -3.38%.
